Screening data as filed in PubChem.
HT1080 IDH1KD tx = kills HT-1080 cells with IDH1 knockdown | Potency, µM (series often up to 46.1 µM), inactives show at the top dose activity, negative = toxicity, most hits filed as cytotoxic | 360,000 compounds, 2% hits | HT-1080 IDH1 knockdown viability, ATP luminescence, 48 h;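 note: potency is the fitted concentration of half-maximal effect; 0% = DMSO wells and -100% = cell-free medium wells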
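HT-1080-IDH1KD cells (IDH1 knocked down), 750/well in RPMI with 5% FBS, treated with compound 48 h at 37 degrees C. Viability by CellTiter-Glo luminescence, normalised to DMSO and no-cell wells; concentration-response curves classed.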
HT1080-NT tox = kills 2HG-producing HT-1080-NT fibrosarcoma cells. 360,000 compounds, 1.6% hits. AID 686970. Potency, µM (titrated, usually from 46.1 µM), for inactives: top-dose activity, negative = less viability, hits mostly cytotoxic. HT-1080-NT fibrosarcoma viability, CellTiter-Glo ATP luminescence, 48 h;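 note: NT is the 2HG producing partner of a matched IDH1 knockdown line; potency is the fitted concentration of half-maximal effect; 0% = DMSO-treated cells and -100% = media-only wells without cells; nearly all actives have a fitted effect of over 55% in size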
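HT-1080-NT fibrosarcoma cells (2HG-overproducing), 750 cells/well in RPMI with 5% FBS, dosed after 2 h and incubated 48 h at 37C. CellTiter-Glo luminescence normalized to DMSO and no-cell wells; concentration-response curves fitted and classed.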
TDP1 cell CPT = growth inhibition of DT40 Tdp1-/-;hTDP1 cells with camptothecin (screen for TDP1 inhibitors); Potency, µM (titrated, usually from 46.2 µM), without a hit: at the highest dose activity change, negative = growth inhibition, actives largely listed as inhibitors; 420,000 compounds, 12% hits; chicken DT40 Tdp1-/-;hTDP1 cells + 20 nM CPT, ATP luminescence, 48 h; note: potency is the fitted concentration of half-maximal effect; nearly all actives have a fitted effect of over 55% in size
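Chicken DT40 Tdp1-/- cells stably complemented with human TDP1 were seeded at 400 cells/well in medium containing 20 nM camptothecin, exposed to pin-transferred compounds, and grown at 37 °C for at least 48 hr. Viability was read as ATP luminescence.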
TDP1 cell noCPT = qHTS for Inhibitors of human tyrosyl-DNA phosphodiesterase 1 (TDP1): qHTS in cells in absence of CPT | DT40 Tdp1-/- hTDP1 cells, no CPT, ATP luminescence, 48 h | Potency, µM (highest dose often 46.2 µM), without a hit: top-dose activity change, negative = growth inhibition, most hits filed as inhibitors | 420,000 compounds, 15% hits | AID 686978, 2013; note: potency is the fitted concentration of half-maximal effect; nearly all actives have a fitted effect of over 55% in size
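Seeded 400 DT40-hTDP1 cells/well (vehicle DMSO, no 20 nM CPT); pinned compounds; ≥48 hr at 37 °C; CellTiter-Glo luminescence as viability measure.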
IL1B secr inh = inflammasome signaling inhibition, IL-1 beta readout. 360,000 compounds, 4.7% hits. activity change, % at 57.5 µM. AID 743279. THP-1 LPS/ATP IL-1B secretion, AlphaLISA, 16 h; stronger effect = lower value; in the data active = activity change below about -50%; inconclusive = mostly about -30% to -49%
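THP-1 cells pretreated 1 hr with compounds (up to 57.5 uM final), then stimulated with LPS (250 ng/mL final) plus ATP (1.25 mM final); secreted IL-1B measured by AlphaLISA after 16 hr, decreased signal indicating inhibition.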
ELG1 DNA repair = blocks ELG1-dependent DNA repair in HEK293T cells; HEK293T ELG1-luciferase reporter, luminescence, 16 h; DNA damage induced by 5-fluorouridine; AID 504467; 330,000 compounds, 2.3% hits; Potency, µM (titrated, usually from 46.1 µM), without a hit: at the top dose activity change, negative = inhibition, actives largely listed as inhibitors; note: potency is the fitted concentration of half-maximal effect; nearly all actives have a fitted effect of over 55% in size
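Reporter activity after DNA damage by 5-fluorouridine is monitored. Compound-treated cells incubate 16 hr at 37 °C, then ONE-Glo is added for 30 min before luminescence reading.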
Active calls of the source: *; u = inconclusive; x = no result given; [ ] = remark or other dose. Only some compounds are listed: those with a hit (about 19% of all), similar ones and a draw of the others. Unless noted, calls come from the whole dose curve; as a rule, active = well fitted curve in the direction sought with a large enough effect; inconclusive = small, poorly fitted or top-dose-only effect, or another doubt; inactive = no such curve, though single readings can be large; an effect the other way counts as inactive or inconclusive. Unless noted, % is set by controls: 0 for no effect and ±100 for the full control effect.

SMILES	HT1080 IDH1KD tx	HT1080-NT tox	TDP1 cell CPT	TDP1 cell noCPT	IL1B secr inh	ELG1 DNA repair
COc1cc(CN(C)C(=O)C2CCN(S(=O)(=O)c3cccs3)CC2)ccc1OC(F)F	-10%	5%[9.24 µM]	u	u	5	x
Cc1cc(C)n(-c2ccc(C(=O)Nc3ccc(S(=O)(=O)NCc4ccco4)cc3)cc2)n1	u	-22%	18µM*	18µM*	-54*	u
c1ccc(C(c2nnnn2Cc2ccco2)N2CCN(c3nc4ccccc4s3)CC2)cc1 (centres undefined)	-15%	-9%	u	15µM*	-13	21µM*
Cc1ccc(NC2=C(CC(=O)O)C(c3ccc(F)cc3)N(c3ccc(C)cc3)C2=O)cc1 (centres undefined)	x	x	-22%	u	x	x
Cc1ccc(NC(=O)c2c(O)c3ccccc3n(C)c2=O)nc1	0%	1%	u	21µM*	28	u
O=C(CNc1cccc2ccccc12)N/N=C/c1ccc[nH]1	u	-4%	9%	-12%	-25	18%
CC1Cc2ccccc2N1C(=O)CN1CCc2ccccc2C1 (centres undefined)	-7%	1%	u	26µM*	-10	-9%
O=C(Nc1cc(-c2nc3cc(Cl)ccc3o2)ccc1Cl)c1cc([N+](=O)[O-])ccc1N1CCOCC1	x	x	5%	-8%	x	x
CC(=O)Nc1ccc(S[C@@H](CCN2CC[C@H](C(C)(C)C)CCC2=O)c2ccccc2)cc1	u	-28%	21µM*	18µM*	-74*	u
Cc1ccc(S(=O)(=O)C=CS(=O)(=O)c2ccc(C)cc2)cc1	u	u	1µM*	0.73µM*	-17	x
CCOC(=O)C1(Cc2ccccc2)CCN(Cc2nccn2CC)CC1	-18%	-12%	u	u	0	0%
Cc1ccc(N(C)S(=O)(=O)c2cccc(C(=O)NCC(c3cccs3)N3CCOCC3)c2)cc1 (centres undefined)	-18%	-14%	u	u	-4	-10%
COc1ccc2nc(C)cc(N/N=C/c3cccc(OC)c3O)c2c1	16µM*	u	u	u	-99*	2%
O=C(/C=C/c1ccc(F)cc1)N1CCN(Cc2ccccc2)CC1	1%	-9%	u	u	-26	x
O=C(OCCCN=C1NS(=O)(=O)c2ccccc21)c1ccc([N+](=O)[O-])cc1	12%	10%	-5%	-28%	8	-3%
CCCc1cnc2c(c1SCC(=O)N1CCC(C)CC1)c(=O)n(C)c(=O)n2C	x	x	16µM*	21µM*	x	x
Cn1cc(CN2CCC(CO)(CCCc3ccccc3)CC2)c(-c2ccccc2)n1	3%	-29%	16µM*	u	-15	0%
Cc1ccc(S(=O)(=O)N2[C@@H](c3cccc(C)c3)C(C(=O)O)=C[C@H]2C(C)(C)C)cc1	-8%	-16%	-6%	6%	36	-2%
Nc1nc(Cl)nc2c1ncn2[C@@H]1O[C@H](CO)[C@@H](O)[C@@H]1F	x	x	0.0021µM*	0.0021µM*	x	x
O=C(CSc1nc2ccccc2[nH]1)NCc1ccco1	16%[9.24 µM]	-18%	-13%	-15%	-1	u
COc1cc(=O)n2c(c1C(=O)N(C)Cc1nonc1C)CCN(Cc1ccc(F)cc1)CC2	x	x	6%[9.04 µM]	-15%	x	x
CCN(c1ccccc1)S(=O)(=O)c1ccc(NC(=O)c2cc(=O)c3ccccc3o2)cc1	x	x	-6%	-15%	x	x
CCOC(=O)N1CCN(C(=O)C[C@@H]2C[C@@]3(C(=O)OCC)CCCC=C3N(CCc3ccc(OC)c(OC)c3)C2=O)CC1	11%	-4%	u	u	-21	x
CCC1(C)Cc2ccccc2-c2nc3n(c(=O)c21)CCS3 (centres undefined)	4%	2%	u	8.2µM*	-12	15%
CCCCC(=O)Nc1ccc(NC(=O)c2ccccc2OC)cn1	9%	9%	-14%	u	u	18µM*
SMILES	HT1080 IDH1KD tx	HT1080-NT tox	TDP1 cell CPT	TDP1 cell noCPT	IL1B secr inh	ELG1 DNA repair
CC1(C)CO[C@@H](CC(=O)O)CN1	x	x	13%	2%	x	x
CC(C)c1ccc(NC(=O)CSc2nc3ncccc3[nH]2)cc1	-2%	-25%	u	26µM*	16	8%
O=C(COC(=O)c1ccc[n+]([O-])c1)Nc1c(Br)cc([N+](=O)[O-])cc1Br	x	x	x	x	x	-13%
COc1ccc(C(C)(NC(C)=O)c2nc(-c3cc(F)cc(F)c3)cs2)cc1 (centres undefined)	0%	5%	16µM*	21µM*	-22	x
COc1ccc(-c2nc(C#N)c(N3CCCCCC3)o2)cc1OC	-4%	-3%	15µM*	11µM*	-30	u
CCOC(=O)C1C(=O)C=C(c2ccc(C)cc2)CC1c1ccc([N+](=O)[O-])cc1 (centres undefined)	5%	1%	u	13µM*	4	u
Cc1ccc2nc(-c3cccc(Cl)c3)c(Nc3ccc4c(c3)OCO4)n2c1	x	x	u	-29%	x	x
CC(=O)Nc1ccc(C(=O)c2ccccc2)cc1	-3%[9.24 µM]	0%	u	u	6	26%
COc1ccc(NC(C)C(=O)Nc2cccc(S(=O)(=O)N3CCOCC3)c2)cc1OC (centres undefined)	-12%	-6%	9.2µM*	8.2µM*	u	-27%
O=C(c1ccccn1)N1N=C2/C(=C/c3ccc(F)cc3)CCCC2C1c1ccc(F)cc1 (centres undefined)	-26%	-20%	u	u	-55*	-10%
O=C(Nc1ccc(Nc2ccccc2)cc1)c1c(F)c(F)c(F)c(F)c1F	u	-3%	6.5µM*	6.5µM*	-68*	u
O=C(Nc1cccc(C(F)(F)F)c1)c1cc(-c2ccco2)on1	10%	-4%	u	u	-7	1%
COc1nc2c(c(-c3cc(Br)cs3)c1C#N)Cc1ccccc1-2	-5%	8%	u	26µM*	7	0%
CCN(C(=O)C1CCN(c2nc(-c3ccc(OC)cc3)no2)CC1)c1ccc(OC)cc1	-4%	-22%	u	16µM*	23	3%
